Bioassay records as filed in PubChem BioAssay.
Most compounds without a hit are left out; they make up all but 6.5% or so of the library.
Marburg entry inh: qHTS for inhibitors of binding or entry into cells for Marburg Virus. Marburg virus pseudotyped entry inhibition, cell reporter. 1.8% of 300,000 active. Potency, µM (top dose mostly 37.8 µM), hits mostly inhibitors. AID 540276, 2011; calls by dose curve; tested in HEK293 cells
FMDV inh: High Throughput Screening for Foot and Mouth Disease Virus Antivirals. Potency, µM (highest dose often 57.9 µM), usual class: inhibitors. 1.2% of 410,000 active. FMDV antiviral cell-based qHTS; calls by dose curve; tested in HEK293T cells; also: read-out not given here; nearly all actives have a fitted effect of over 45% in size
Lassa entry inh: qHTS for Inhibitors of binding or entry into cells for Lassa Virus; 1.2% of 300,000 active; Potency, µM (titrated, usually from 37.9 µM), hits mostly inhibitors; AID 540256, 2011; Lassa virus pseudotype entry inhibition, cell reporter; calls by dose curve; tested in HEK293 cells; also: nearly all actives have a fitted effect of over 50% in size
VACV Venus inh: qHTS for Stage-Specific Inhibitors of Vaccinia Orthopoxvirus: Venus Reporter Primary qHTS; Vaccinia virus Venus reporter expression, fluorescence; Potency, µM (titrated, usually from 36.5 µM), hits mostly inhibitors; 0.46% of 330,000 active; AID 720580, 2013; calls by dose curve; tested in A549 cells; also: nearly all actives have a fitted effect of over 30% in size
HCMV inh: qHTS Assay for inhibitors of the human cytomegalovirus (HCMV). HFF cells, HCMV-luciferase reporter, 72 h; stronger effect = lower value. activity change, negative = inhibition, % at 57.5 µM. 4.5% of 410,000 active; in the data active = activity change below about -60%; inconclusive = no clear call, values can overlap the other calls; inactive = above about -39%
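Human foreskin fibroblasts infected with luciferase-reporter HCMV at MOI 1 PFU/cell, compounds at two doses. Luciferase measured 72 h post infection; normalized to buffer-only basal and Salinomycin (10uM) controls.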
VACV mCherry inh: qHTS for Stage-Specific Inhibitors of Vaccinia Orthopoxvirus: mCherry Reporter Primary qHTS; Vaccinia virus mCherry reporter infection, fluorescence; Potency, µM (titrated, usually from 36.5 µM), usual class: inhibitors; 0.63% of 310,000 active; AID 720579, 2013; calls by dose curve; tested in A549 cells; also: nearly all actives have a fitted effect of over 35% in size
Numbers stand for hits; n = inactive; u = inconclusive; x = no result shown; ! = not active in a repeat.

SMILES | Marburg entry inh | FMDV inh | Lassa entry inh | VACV Venus inh | HCMV inh | VACV mCherry inh
Nc1ccc(S(=O)(=O)c2ccccc2)nc1 | x | n | x | n | n | n
CCSc1nnc(NC(=O)C(C)(C(F)(F)F)C(F)(F)F)s1 | u | n | n | x | -66 | x
COC(=O)c1cc2sccc2n1Cc1nc(-c2ccc(C)cc2)oc1C | u | n | x | n | n | n
CCc1ccc(NC(=O)CCCOc2cc(=O)n(C)c3ccccc23)cc1 | x | n | x | n | -98 | u
CC=C[C@@H]1Oc2ccc(OC)cc2N2C(=O)[C@H](C)[C@@H](OCOC)[C@H]12 | n | x | x | x | x | x
COc1ccc(C(=O)O/N=C(\N)Cc2cccs2)cc1OC | u | n | 1.8µM | n | n | n
CC1(C)C=Cc2c(ccc3c2OC[C@H](c2ccc(O)cc2O)C3)O1 | x | n | x | u | u | n
C[C@@H]1CN([C@H](C)CO)C(=O)c2cc(NC(=O)Nc3ccc(C(F)(F)F)cc3)ccc2O[C@H]1CN(C)S(=O)(=O)c1ccc(Cl)cc1 | x | n | x | n | -76 | n
COc1cccc2c1[C@@H]1CN(CCCCn3c(=O)[nH]c4c(sc5ncc(-c6ccccc6)nc54)c3=O)C[C@@H]1CO2 | 7.94µM | n | u | u | n | u
CCCCn1c(N)c(N(CCC(C)C)C(=O)COC(=O)Cc2ccc(Cl)cc2)c(=O)[nH]c1=O | 13µM | n | u | n | n | n
C[C@@H]1CN(Cc2ccc3c(c2)CN(Cc2cccn2-c2ccccn2)CCO3)C[C@H](C)O1 | x | n | x | n | x | n
Cc1ccccc1-n1nc(CO)c(C(=O)NCCc2ccccc2)n1 | n | n | n | n | n | n
CCOn1c(-n2nc(C)cc2C)nc2ccccc2c1=O | n | n | n | x | n | x
COC(=O)N/N=C/c1cn(CCOc2ccccc2OC)c2ccccc12 | x | n | x | x | x | x
COCCCNC(=S)N1CCN(c2nc(-c3ccccc3)cs2)CC1 | x | u | x | x | -67.4 | x
Cc1ccc(NC(=O)c2cc3c([nH]c2=O)CC(C)(C)CC3=O)cc1 | x | x | x | n | x | n
Cc1ccc(-c2nc3ccccc3[nH]2)s1 | 12.6µM | n | u | n | n | n
C[C@@H]1CN(Cc2ccc3c(c2)CN(Cc2cccn2-c2cccnc2)CCO3)C[C@H](C)O1 | x | n | x | n | x | n
C[C@H]1O[C@@H](O[C@H]2[C@@H](O)C[C@@H](O[C@H]3[C@@H](O)C[C@H](O[C@H]4CC[C@@]5(C)[C@H](CC[C@@H]6[C@@H]5CC[C@]5(C)[C@@H](C7=CC(=O)OC7)CC[C@]65O)C4)O[C@@H]3C)O[C@@H]2C)C[C@H](O)[C@@H]1O | x | x | x | 0.0251µM | x | 12.6µM
CCc1nc2cc(C(=O)NC3CCOC(C)(C)C3)cc(NC(=O)c3ccccc3OC)c2n1C (stereo not drawn) | x | n | x | n | x | n
O=C(CCNC(=O)c1ccc([N+](=O)[O-])cc1)NCc1ccco1 | x | n | x | x | -72.0 | x
CSCC[C@H](NC(=O)Cc1ccc(Cl)cc1)C(=O)N1CCC2(CC1)NCCc1[nH]cnc12 | n | n | n | n | u | n
O=C(Cn1c(-c2cccs2)cc2cc(F)ccc21)NCCCN1CCN(c2ccccc2F)CC1 | x | n | u | n | u | n
COC(C(=O)C(O)C(C)O)C1Cc2cc3cc(OC4CC(OC5CC(O)C(O)C(C)O5)C(O)C(C)O4)c(C)c(O)c3c(O)c2C(=O)C1OC1CC(OC2CC(OC3CC(O)C(OC)C(C)O3)C(O)C(C)O2)C(O)C(C)O1 (stereo not drawn) | n | n | n | u | -98.1 | u
CSc1nc2nc3c(cc2c(=O)n1-c1ccccc1C)CCCC3 | u | u | u | n | -91 | n
SMILES | Marburg entry inh | FMDV inh | Lassa entry inh | VACV Venus inh | HCMV inh | VACV mCherry inh
COCCn1c(C)cc(C(=O)COC(=O)c2ccc[nH]c2=O)c1C | u | u | u | n | -64.6 | n
Cc1nnc2ccc(N3CCN(C(=O)c4ccccc4)CC3)nn12 | n | n | x | n | n | n
CCOc1ccccc1C(=O)Oc1ccc2ccc(=O)oc2c1 | x | n | x | x | n | x
O=C(CN1C(=O)CC(c2ccc(F)cc2)=Nc2ccccc21)NCc1ccccc1Cl | x | n | n | n | -63.8 | n
COc1ccc(C(=O)C(CN2CCOCC2)c2ccccc2)cc1F (stereo not drawn) | 8.91µM | u | u | 12.6µM | -104.6 | 10µM
O=C(Nc1ccc(F)cc1)N1CCN(c2ccc3nnc(-c4ccc(F)cc4)n3n2)CC1 | n | u | x | u | -69! | u
CCN(CC)c1ccc(N=Cc2c(O)n(CCc3ccc(OC)c(OC)c3)c(=O)[nH]c2=O)cc1 | 2.82µM | 6.31µM | u | n | n | n
COc1cc(OC)c2c(-c3ccccc3)cc(=O)oc2c1C(CCN1CCCCC1)c1ccc(N(C)C)cc1 (stereo not drawn) | x | n | x | u | x | u
CSc1ccc(CCNC(=O)c2ccc3c(c2)nc2n3CCC(C)C2)cc1 (stereo not drawn) | x | u | n | n | n | n
O=C(O)c1cc(N2C(=O)C=CC2=O)cc(N2C(=O)C=CC2=O)c1 | 10µM | n | n | n | n | n
COc1ccc(Cc2nnc(NC(=O)C(C)(C)C)s2)cc1 | n | n | n | n | n | n
COc1ccc(-c2csc(NC(CO)c3nc4ccccc4n3Cc3ccc(C)cc3)n2)cc1 (stereo not drawn) | x | n | x | u | n | n
CCOC(=O)C(=Cc1ccc(-n2cncn2)cc1)C(=O)OCC | u | 28µM | 11µM | u | -100 | u
Cc1cc(OCCCCNC(C)C)cc(C(C)C)c1 | 14.6µM | n | u | n | n | u
COc1ccccc1CNC(=O)COc1cc(=O)n(C)c2ccccc12 | n | n | n | n | n | n
Cc1cc2oc(=O)c(CC(=O)NCCCO)c(C)c2c2occ(C(C)(C)C)c12 | x | n | x | x | u | x
CC(C)NC[C@H](O)COc1cccc2ccccc12 | 15µM | n | n | n | n | n
COc1cc(N/C(N)=N/c2nc(C)cc(C)n2)c(OC)cc1Cl | 9.2µM | u | n | x | n | x
COc1ccc(OC)c(NC(=O)CSc2ncnc3c2cnn3-c2ccccc2Cl)c1 | 1.8µM | 7.9µM | u | x | x | x
COc1ccc(NC(=O)c2cccc3c2C(=O)c2ccc(-c4ccc(F)cc4OCc4ccccc4)cc2S3(=O)=O)cc1 | x | n | x | u | -64.3 | n
Cc1cccc(-c2nnc(C3CCN(S(=O)(=O)c4cccc(Cl)c4)CC3)o2)c1 | u | n | n | n | -94 | n
CCOc1ccc(CCN2C(=O)C(=O)N([C@@H](CC(C)C)CN3CCC[C@@H]3CN3C(=O)C(=O)NC[C@@H]3Cc3ccccc3)C[C@@H]2CC(C)C)cc1 | x | u | x | 13µM | n | n
COCC(=O)N1CCC(Oc2ccc(C(=O)N3CCCCCCC3)cc2)CC1 | n | n | n | n | n | n
CN(C)C(=O)C1Cc2ccccc2CN1S(=O)(=O)c1ccc(F)cc1 (stereo not drawn) | x | n | x | x | n | x
CCOc1ccccc1NC(=O)NC1(C(=O)NCC2CCCO2)CCCCC1 (stereo not drawn) | u | n | n | n | n | n
O=C(Nc1cccc(C(F)(F)F)c1)c1ccc(-c2ccc(F)c(F)c2)c2ccoc12 | x | n | x | u | -76 | u
O=C1CN(S(=O)(=O)Cc2ccccc2)C[C@@H]2[C@H](c3ccc(Br)cc3)[C@@H](CO)N12 | x | x | x | x | n | x
CCC[C@H]1[C@@H](NS(=O)(=O)c2ccc(Cl)cc2)CC[C@@]23CCCN2C(=O)CCC[C@@H]13 | x | x | x | x | n | x
